Results from PubChem BioAssay (NCATS).
Results filed as inconclusive are left out. Calls of active or inactive are those of the source. Calls follow the shape of the dose curve; as a rule, active = well fitted inhibition curve with a large enough effect; inconclusive = small, poorly fitted or top-dose-only effect; inactive = flat fitted curve, though single readings scatter.

How the values were obtained:
Experiment in all cases: qHTS profiling for inhibitors of Plasmodium falciparum proliferation (AID 504749); also: nearly all actives have a fitted effect of over 60% in size
Conditions in all cases: P. falciparum in erythrocytes, SYBR Green DNA, 72 h; series mostly up to 28.7 µM
C2A = system: C2A
Summary of the method: (§1)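 Parasite proliferation within erythrocytes, 72 h exposure. Endpoint: SYBR Green I fluorescence after overnight lysis at room temperature. Controls: 0.29 uM artemisinin, DMSO.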

CP185 = system: CP185
Summary of the method: as §1

CP191 = system: CP191
Summary of the method: as §1

CP211 = system: CP211
Summary of the method: as §1

CP217 = system: CP217
Summary of the method: as §1

CP237 = system: CP237
Summary of the method: as §1

CP238 = system: CP238
Summary of the method: as §1

CP250 = system: CP250
Summary of the method: as §1

CP252 = system: CP252
Summary of the method: as §1

CP256 = system: CP256
Summary of the method: as §1

CP265 = system: CP265
Summary of the method: as §1

CP329 = system: CP329
Summary of the method: as §1

DIV30 = system: DIV30
Summary of the method: as §1

ECU = system: ECU
Summary of the method: as §1

HB3 = system: HB3
Summary of the method: as §1

P93_24 = system: P93_24
Summary of the method: as §1

PC15 = system: PC15
Summary of the method: as §1

PC26 = system: PC26
Summary of the method: as §1

SC27B = system: SC27B
Summary of the method: as §1

TAB113 = system: TAB113
Summary of the method: as §1

Measured: Potency
Potency is read from the fitted curve at half-maximal effect.

CC1(C)S[C@@H]2[C@H](NC(=O)Cc3ccccc3)C(=O)N2[C@@H]1C(=O)O
inactive: all assays above

Cc1onc(-c2c(F)cccc2Cl)c1C(=O)N[C@@H]1C(=O)N2[C@H]1SC(C)(C)[C@H]2C(=O)O
inactive: all assays above

CC(C)(C)c1ccc(CN2CCN([C@H](c3ccccc3)c3ccc(Cl)cc3)CC2)cc1
active: C2A 10 µM | CP185 10 µM | CP191 10 µM | CP217 8.91 µM | CP237 7.94 µM | CP238 8.91 µM | CP250 8.91 µM | CP252 11.2 µM | CP256 10 µM | CP265 12.6 µM | ECU 10 µM | HB3 8.91 µM | P93_24 11.2 µM | PC15 11.2 µM | SC27B 10 µM | TAB113 6.31 µM
inactive: CP211 | CP329 | DIV30 | PC26

C[C@H](CCC(=O)O)[C@H]1CC[C@@H]2[C@H]3[C@@H](C[C@@H](O)[C@]21C)[C@]1(C)CC[C@H](O)C[C@@H]1C[C@@H]3O
inactive: all assays above
